# Laboratory results from PubChem BioAssay (NCATS).
# Results filed as inconclusive are left out. Where a call stands in place of a potency, no number is given. Calls of active or inactive are those of the source. Unless noted, calls come from the whole dose curve; as a rule, active = well fitted curve in the direction sought with a large enough effect; inconclusive = small, poorly fitted or top-dose-only effect, or another doubt; inactive = no such curve, though single readings can be large; an effect the other way counts as inactive or inconclusive.
# How the values were obtained:
# [1] = Primary qHTS for Huh7 cytotoxicity: counterscreen for inhibitors of MERS-S pseudotyped particle cell entry (AID 1479147; calls by dose curve); details: cell viability read-out; series mostly up to 57.1 µM
# [2] = Primary qHTS for inhibitors of MERS-S pseudo-typed particle cell entry (AID 1479149; calls by dose curve; note: nearly all actives have a fitted effect of over 60% in size); details: MERS-S pseudotyped particle entry, luciferase; series mostly up to 57.1 µM
# [3] = Primary qHTS for Vero E6 cytotoxicity: counterscreen for inhibitors of SARS-S pseudo-typed particle cell entry (AID 1479150; calls by dose curve); details: cell viability; series mostly up to 57.1 µM
# [4] = NCATS anti-infectives library activity on HEK293 viability as a counter-qHTS vs the C. elegans viability qHTS (AID 1745854); details: HEK293 viability counter-screen; series mostly up to 41.8 µM;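 note: HEK293 cells exposed to compounds for 24 hr before the viability read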
# In short: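 Counter-screen for cytotoxicity: HEK293, 24 hr, 37C, compounds up to 41.7 uM final (a dilution series, 1:5). Readout CellTiter-Glo luminescence, 10 min RT. Digitonin control, 83.3 uM final.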
# [5] = A2780 Cisplatin Sensitive Ovarian Cancer Cell Toxicity qHTS against the NCATS CANVASS Library (AID 1347353); details: A2780 ovarian cancer viability, ATPLite luminescence, 72 h; series mostly up to 46.1 µM; note: nearly all actives have a fitted effect of over 60% in size
# In short: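 Cells are plated at 750 per well and rest for 4 hours. Compounds are added across eleven concentrations, and incubated 72 hours before ATP is quantified by luminescence.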
# [6] = HEK-293 Cancer Cell Toxicity qHTS against the NCATS CANVASS Library (AID 1347355); details: HEK-293 viability, CellTiter-Glo luminescence, 72 h; series mostly up to 46.1 µM; note: nearly all actives have a fitted effect of over 65% in size
# In short: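 First, 1000 cells go into each well and rest for 4 hours. Next, an 11-point dilution range is pinned in. Plates then incubate 72 hours before CellTiter-Glo addition and luminescence reading.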
# [7] = qHTS for inhibitors of ER calcium dysfunction: SERCaMP assay screened against the NCATS CANVASS Library (AID 1347393); details: SH-SY5Y GLuc-SERCaMP secretion, thapsigargin, luminescence; series mostly up to 76.6 µM;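 note: lower secreted reporter signal means inhibitor of ER calcium depletion; nearly all actives have a fitted effect of over 40% in size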
# In short: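 SH-SY5Y GLuc-SERCaMP, 1000 cells/well, 4 h attach; cpd 16 h, 37C/5% CO2; thapsigargin (added as 6x 600 nM) 4 h; coelenterazine; luminescence. Reduced reporter release = ER Ca stabilization.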
# [8] = G06 Cancer Cell Toxicity qHTS against the NCATS CANVASS Library (AID 1347368); details: G06 dog glioma cells, viability ATP luminescence, 72 h; series mostly up to 46.1 µM; note: potency is the fitted concentration of half-maximal effect; nearly all actives have a fitted effect of over 60% in size
# In short: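 Cells were plated at 500 per well, then compounds were added over an 11-point range. After 72 hr at 37C, CellTiterGlo was added and luminescence measured as ATP content.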
# [9] = qHTS assay to identify inhibitors of the type 1 interferon - major histocompatibility complex class I in skeletal muscle: Counter screen cell viability and HiBit confirmation (AID 1347412); details: iHSKM muscle cells + IFN-b, HiBiT or CellTiter-Glo, 24 h; Potency: HiBiT; Viability, at 45.9 µM (top of the series); note: nearly all actives have a fitted effect of over 60% in size
# In short: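 Duplicate plates, pinned identically: one read for HiBiT-tagged endogenous HLA-B luminescence, the other for ATP-content viability via CellTiter Glo. Cells were genome-engineered human myoblasts given 4 ng/ml IFN-b; compounds 12-pt, 1:3 from 46 uM final; 24 hr exposure.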
# [10] = biological target: N-terminal Xaa-Pro-Lys N-methyltransferase 1 (Homo sapiens) (UniProt Q9BV86); test: Confirmatory qHTS for Inhibitors of N-terminal methyltransferase 1 (NTMT1): MTaseGlo Assay (AID 1645874); details: NTMT1 enzyme, MTase-Glo SAH luminescence; note: potency is the fitted concentration of half-maximal effect; nearly all actives have a fitted effect of over 65% in size
# Chain of N-terminal Xaa-Pro-Lys N-methyltransferase 1 (Homo sapiens) (Q9BV86 whole entry, looked up): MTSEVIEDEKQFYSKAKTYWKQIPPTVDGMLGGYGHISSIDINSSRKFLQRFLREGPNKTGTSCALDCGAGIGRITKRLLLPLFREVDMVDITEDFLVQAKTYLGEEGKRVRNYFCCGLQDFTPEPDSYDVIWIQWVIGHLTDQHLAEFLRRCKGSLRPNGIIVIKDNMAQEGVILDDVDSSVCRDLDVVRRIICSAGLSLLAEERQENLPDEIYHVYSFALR
# In short: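 Room-temperature NTMT1 reaction, 30 min, with 100 uM SAM and 1 uM SPKRIA substrate; enzyme 125 nM. Read-out: MTase-Glo luminescence, normalized to no-enzyme and DMSO controls.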
# [11] = biological target: Furin (Homo sapiens) (UniProt P09958); test: Furin counterscreen qHTS for Zika virus inhibitors (AID 1347149); details: furin enzymatic counterscreen, fluorogenic substrate; series mostly up to 57.5 µM;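 note: purified recombinant full-length human furin enzyme at 5 nM; fluorescence gain from furin cutting a BOC-RVRR-AMC peptide substrate over 15 min; top concentration of the series differs between compounds; nearly all actives have a fitted effect of over 70% in size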
# Chain of Furin (Homo sapiens) (P09958 whole entry, looked up): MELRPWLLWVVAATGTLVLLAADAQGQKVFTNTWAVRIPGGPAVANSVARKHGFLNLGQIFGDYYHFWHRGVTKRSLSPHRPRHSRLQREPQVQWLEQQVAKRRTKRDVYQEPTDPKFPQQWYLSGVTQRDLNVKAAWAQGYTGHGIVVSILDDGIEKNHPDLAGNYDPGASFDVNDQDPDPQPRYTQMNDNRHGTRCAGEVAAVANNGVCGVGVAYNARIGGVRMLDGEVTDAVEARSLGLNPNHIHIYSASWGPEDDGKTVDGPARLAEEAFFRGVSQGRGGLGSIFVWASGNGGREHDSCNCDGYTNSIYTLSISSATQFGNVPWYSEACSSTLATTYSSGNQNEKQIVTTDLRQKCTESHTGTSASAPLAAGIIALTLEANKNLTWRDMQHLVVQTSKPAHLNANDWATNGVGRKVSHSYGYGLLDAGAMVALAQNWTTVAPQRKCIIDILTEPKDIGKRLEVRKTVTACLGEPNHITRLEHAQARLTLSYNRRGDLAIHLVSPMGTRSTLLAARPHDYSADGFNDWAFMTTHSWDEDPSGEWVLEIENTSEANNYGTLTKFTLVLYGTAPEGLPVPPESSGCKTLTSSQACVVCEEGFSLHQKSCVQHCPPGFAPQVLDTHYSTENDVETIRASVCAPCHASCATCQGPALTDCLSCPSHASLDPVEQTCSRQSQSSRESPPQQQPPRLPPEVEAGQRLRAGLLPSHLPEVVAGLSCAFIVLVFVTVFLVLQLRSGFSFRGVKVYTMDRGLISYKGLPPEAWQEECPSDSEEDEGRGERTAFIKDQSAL
# In short: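 Counterscreen measures cleavage of 2 microM BOC-RVRR-AMC, below its ~15 microM Km, by 5 nM full-length human furin at pH 7.0 after a 15-min compound preincubation. Inhibition derives from the 15-min fluorescence increase at 37C.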
# [12] = tested on: Zika virus NS2B-NS3 protease (linked construct); test: Confirmatory screen NINDS AMC qHTS for Zika virus inhibitors (AID 1347152); details: Purified linked NS2B-NS3, AMC substrate fluorescence; series mostly up to 56.6 µM;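 note: AMC fluorescence gain from cleaved Bz-Nle-KRR-AMC substrate over 15 min; top concentration of the series differs between compounds; nearly all actives have a fitted effect of over 70% in size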
# In short: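 Linked NS2B-NS3 1 nM, Tris pH 8.0/0.01% Tween 20; cpd 15 min RT dark; + Nle-KRR-AMC 10 µM (Km 18.3 µM); read 0 and 15 min, 340/450 nm; %inh vs controls, 4-param Hill.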
# [13] = tested on: Zika virus NS2B-NS3 protease (unlinked complex); test: Confirmatory screen GU AMC qHTS for Zika virus inhibitors (AID 1347153); details: Recombinant NS2B-NS3 protease, AMC substrate fluorescence; series mostly up to 57.1 µM; note: nearly all actives have a fitted effect of over 70% in size
# In short: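 Unlinked enzyme 25 nM, Tris pH 8.0/0.01% Tween 20; cpd 15 min RT, dark; + AMC substrate 10 µM (Km 18.3 µM); 340/450 nm read at t0 and 15 min; % inhibition → 4-param fit.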
# [14] = Confirmatory screen GU Rhodamine qHTS for Zika virus inhibitors qHTS (AID 1347157); details: purified enzyme assay, Rhodamine110 substrate fluorescence, 15 min; series mostly up to 114 µM; note: potency is the fitted concentration of half-maximal effect; nearly all actives have a fitted effect of over 70% in size
# In short: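 Buffer 10 mM Tris-HCl pH 8.0, 0.01% Tween 20. Unlinked protease 25 nM; compound preincubation 15 min, RT, protected from light. Substrate Rhod110, 1.5 microM; ~15% conversion in 15 min.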
# [15] = Confirmatory screen NINDS Rhodamine qHTS for Zika virus inhibitors (AID 1347161); details: purified enzyme assay, Rhodamine110 substrate fluorescence, 15 min; series mostly up to 114 µM
# In short: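 Kinetic fluorescence (Ex 480 nm, Em 540 nm) over 15 min with 1.5 microM Rhodamine110 peptide and 25 nM linked protease.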
# [16] = Vero cells viability qHTS for Zika virus inhibitors (AID 1347167); details: cytotoxicity counter-screen (Zika); series mostly up to 45.9 µM
# In short: (§1)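 qHTS titration; 24-48 h compound exposure, 37 degrees C/5% CO2; DMEM, 4% FBS; CellTiter Glo ATP luminescence.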
# [17] = HepG2 cells viability qHTS for Zika virus inhibitors (AID 1347168); details: Zika counter-screen; series mostly up to 45.9 µM
# In short: as §1
compound,measurement,setting,value
CN1CCC2=C(C1)c1ccccc1Cc1ccccc12,outcome,[1],inactive
same,Potency,[2],inactive
same,outcome,[3],inactive
CN1Cc2c(ccc3c2OCO3)[C@@H]2[C@H]1c1cc3c(cc1C[C@@H]2O)OCO3,Potency,[4],inactive
C/C=C1/CN2CC[C@]34C(=Nc5ccccc53)[C@@H]2C[C@@H]1[C@H]4C(=O)OC,Potency,[5],inactive
same,Potency,[6],inactive
same,Potency,[7],inactive
CN1C(=O)[C@]23CC4C(C)(C)[C@@]5(C[C@@]41CN2CC[C@@]3(C)O)C(=O)Nc1c5ccc2c1OC=CC(C)(C)O2 (some centres not stated),Potency,[8],7.43 µM (active)
C[C@H](Nc1ncnc2nc[nH]c12)c1nc2ccc(F)cc2c(=O)n1-c1ccccc1,Potency,[9],inactive
C[C@H]1CCC[C@H](O)CCC/C=C/c2cc(O)cc(O)c2C(=O)O1,Potency,[10],1 µM (active)
CC/C=C/C=C/C1(C)OC(OC)=C(C(=O)C2C(C)C(=O)c3cc(OC)c(O)c(O)c3C2(C)O)C1=O (configuration not stated),Potency,[11],inactive
same,Potency,[12],inactive
same,Potency,[13],inactive
same,Potency,[14],9.61 µM (active)
same,Potency,[15],6.81 µM (active)
same,Potency,[16],inactive
same,Potency,[17],inactive
